Test results reported in PubChem BioAssay AID588342 (National Center for Advancing Translational Sciences (NCATS), 2011).
In all, about 360,000 compounds went through this assay and about 25,000 (6.9%) were called active. About 9% were inconclusive and are not listed. Calls follow the shape of the dose curve; as a rule, active = well fitted inhibition curve with a large enough effect; inconclusive = small, poorly fitted or top-dose-only effect; inactive = flat fitted curve, though single readings scatter. The entries come from a sample that favours actives as a whole. A call without a number means that no potency is given here.

target: Luciferin 4-monooxygenase (Photinus pyralis) (UniProt P08659); assay: qHTS profiling assay for firefly luciferase inhibitor/activator using purifed enzyme and Km concentrations of substrates (counterscreen for miR-21 project); conditions: purified FLuc, luminescence inhibition; series mostly up to 57.5 µM; also: nearly all actives have a fitted effect of over 55% in size
In short: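 Purified P. pyralis luciferase, 10 nM final, with Km-level 10 uM D-luciferin and 10 uM ATP in 50 mM Tris acetate pH 7.5, 10 mM Mg acetate, 0.01% Tween-20, 0.05% BSA; 6-point qHTS titration about 60 µM downward; luminescence read.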
Potency is read from the fitted curve at half-maximal effect.

Luciferin 4-monooxygenase (Photinus pyralis), sequence (P08659 whole entry, looked up): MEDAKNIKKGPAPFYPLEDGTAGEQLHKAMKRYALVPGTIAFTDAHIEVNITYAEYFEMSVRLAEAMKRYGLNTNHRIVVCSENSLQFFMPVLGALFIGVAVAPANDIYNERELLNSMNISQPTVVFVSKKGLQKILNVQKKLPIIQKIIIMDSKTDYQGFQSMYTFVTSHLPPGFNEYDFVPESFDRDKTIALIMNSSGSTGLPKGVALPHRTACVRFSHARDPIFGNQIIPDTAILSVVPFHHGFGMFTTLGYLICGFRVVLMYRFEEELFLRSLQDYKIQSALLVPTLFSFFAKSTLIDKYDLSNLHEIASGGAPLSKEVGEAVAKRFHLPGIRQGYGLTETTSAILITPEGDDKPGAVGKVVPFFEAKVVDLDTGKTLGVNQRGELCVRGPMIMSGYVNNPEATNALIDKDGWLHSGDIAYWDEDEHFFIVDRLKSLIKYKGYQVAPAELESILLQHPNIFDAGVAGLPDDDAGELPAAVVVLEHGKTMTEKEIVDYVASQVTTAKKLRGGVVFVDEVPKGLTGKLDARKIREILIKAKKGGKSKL

Structure (SMILES)	Potency	activity change, negative = inhibition
Cc1ccc(C)c(Oc2c(C(F)(F)F)oc3c(CN4CCN(C)CC4)c(O)ccc3c2=O)c1	inactive	
COc1ccc(Nc2ncc(C(=O)Nc3cc(C)ccc3OC)c3ccccc23)cc1	inactive	
C/C(=C\C(=O)c1ccccc1)Nc1cccc(O)c1	3.38 µM (active)	
CCCN(CC1CC1)C(=S)NC(=O)c1ccccc1Br	inactive	
COc1cc(C(=O)NCC2(c3ccccc3)CCCC2)ccc1OC(C)C	inactive	
COc1ccccc1C(=O)NCC(=O)NCCSc1ccc(Br)cc1	inactive	
Nc1nc(-c2sc3nc4c(cc3c2N)CCCC4)nc(N2CCOCC2)n1	0.675 µM (active)	
Cc1ccc(C)c(N2CCN(C(=O)Cn3ncc4c(=O)oc5ccc(C)cc5c43)CC2)c1	inactive	
Cc1cc(CO)nn1-c1ccc([N+](=O)[O-])cc1	inactive	
COc1ccc(NC(=O)CS(=O)(=O)c2ccccc2)cc1	inactive	
Cc1ccccc1Nc1nn2c(=O)c3ccc(C(=O)NCCc4ccc(Cl)cc4)cc3nc2s1	inactive	
COc1ccc(-c2noc(CN(C)S(=O)(=O)c3ccc(C)cc3)n2)cc1	inactive	
O=C(COC(=O)c1cc(=O)[nH]c2ccccc12)NCc1cccc(Cl)c1	inactive	
Cc1ccc(CNS(=O)(=O)CCNC(=O)c2ccccc2)cc1	inactive	
O=C(Nc1cccc2cccnc12)c1cccc(Cl)c1	15.1 µM (active)	
O=C(c1cccs1)c1cn(CCOc2ccc(Cl)cc2)c2ccccc12	inactive	
CCOc1ccc(CNC(=O)C2CCCN(S(=O)(=O)N(CC)c3ccc(OCC)cc3)C2)cc1 (configuration not stated)	inactive	
O=C(Cc1c[nH]c2ccccc12)N/N=C/c1cccc(F)c1	inactive	
Cc1cc2c(=O)n(C)c(SCC(=O)c3cc4ccccc4o3)nc2s1		4.57% [at 2.3 µM] (inactive)
O=c1c(=O)n(Cc2c(F)cccc2Cl)ccn1Cc1ccccc1	inactive	
CC(C)(C)c1ccc(/C=C/C(=O)NC2CCS(=O)(=O)C2)cc1 (configuration not stated)	inactive	
O=[N+]([O-])c1ccc(S(=O)(=O)Nc2cccc(-c3ccc(N4CCCC4)nn3)c2)cc1	12 µM (active)	
OCCCN1c2ccccc2Nc2nnc(-c3ccccc3)cc21	1.9 µM (active)	
Cc1c(NC(=O)C(C)OC(=O)c2cc3c4ccccc4n(C)c3s2)c(=O)n(-c2ccccc2)n1C (configuration not stated)	inactive	
Cn1c(=O)[nH]c(=O)c2c1nc(NCCc1ccccc1)n2Cc1ccc(F)cc1	inactive	
Cc1cccc(N2C(=O)CC(SC(N)=Nc3ccccc3)C2=O)c1 (configuration not stated)	inactive	

Structure (SMILES)	Potency	activity change, negative = inhibition
O=C(Nc1nc2ccccc2s1)c1ccc2c(c1)OCO2	0.301 µM (active)	
COc1ccc(CCc2nc(-c3cccs3)no2)cc1	19 µM (active)	
CN1C(=O)c2[nH]nc(-c3ccc(F)cc3)c2C1c1ccccn1 (configuration not stated)	inactive	
O=C(COC(=O)c1ccccc1Cl)NC1CCCCCCC1	12 µM (active)	
Cc1cccc(N(C)C(=O)CS(=O)(=O)c2cccc3nsnc23)c1	inactive	
O=C(CCSCc1ccccc1F)N1CCN(c2ccc(Cl)cc2)CC1	inactive	
Cc1csc(=O)n1CCC(=O)OCC(=O)NNC(=O)c1ccc(Br)cc1	inactive	
Nc1nonc1-n1nnc(C(=O)N/N=C/c2c[nH]c3ccccc23)c1-c1ccccc1	inactive	
CCOC(=O)c1cnc(SCC(=O)Nc2cccc(OC)c2)nc1N	inactive	
COc1cc(OC)cc(C(=O)Nc2cc3nn(-c4ccccc4)nc3cc2Cl)c1	5.36 µM (active)	
CCn1c(SCC(=O)Nc2ccc(S(=O)(=O)Nc3onc(C)c3C)cc2)nnc1-c1ccccc1	inactive	
O=C(N/N=C/c1ccc(O)c(O)c1)C1c2ccccc2Oc2ccccc21	inactive	
CCN(CCCNC(=O)Cn1ncc2c([nH]c3ccccc32)c1=O)c1cccc(C)c1	inactive	
Cc1ccccc1CSc1nnc(-c2ccccc2)c(=O)[nH]1	19 µM (active)	
Cc1occc1-c1nnc(SCC(=O)NC2CCCCC2)o1	inactive	
Cc1ccc(C(=O)NNC(=O)c2cc3cc4ccccc4nc3s2)cc1	inactive	
Cc1nc2ccc(S(=O)(=O)N(C)CC(=O)NC(C)c3ccccc3)cc2s1 (configuration not stated)	inactive	
CCOC(=O)c1c(-c2ccc(OC)cc2)oc2ccc(OCc3ccc(C(=O)OC)cc3)cc12	inactive	
COc1ccc(CCC(=O)N2CCN(S(=O)(=O)c3ccc(OC)cc3)CC2)cc1	inactive	
CC(=O)Nc1ccc(Oc2ccc3c(c2)C(=O)NC3=O)cc1	inactive	
Cc1cc(-c2nc(C)c(-c3nnc(SCC(=O)Nc4ccccc4)n3C)s2)no1	inactive	
Cc1ccc(OS(=O)Nc2cccc3nccnc23)cc1 (configuration not stated)	inactive	
COc1ccc(CCNc2ncnc3onc(-c4ccc(Cl)cc4)c23)c(OC)c1	inactive	
CCc1sc(C(=O)N2CCN(CC(=O)Nc3cccc(F)c3)CC2)cc1C	13.5 µM (active)	
Cc1ccc(C)c(N2CCN(Cc3nnc(-c4ccccc4)o3)CC2)c1	inactive	
O=C(Cn1c(=O)n(-c2ccc(F)cc2)c(=O)c2sc3ccccc3c21)NC1CCCC1	inactive	

Structure (SMILES)	Potency	activity change, negative = inhibition
COc1ccc(NC(C(=O)Nc2cccc(C(C)=O)c2)c2ccccc2)cc1 (configuration not stated)	inactive	
CC(=O)c1cc(-c2ccccc2)n(CC(=O)NC2CCCCC2)c1C	inactive	
CC(Sc1oc(-c2ccco2)nc1S(=O)(=O)c1ccc(Br)cc1)c1ccccc1 (configuration not stated)	inactive	
Cc1cc(C)cc(NC(=O)Cc2csc(C)n2)c1	inactive	
O=C(c1ccc(Oc2ccc(Cl)cc2)c([N+](=O)[O-])c1)N1CCCC1	inactive	
O=C(NCc1ccco1)c1nc(-c2ccccc2)n(-c2ccccc2)n1	inactive	
COc1ccc(-c2noc(-c3cccc(OC)c3OC)n2)cc1OC	2.39 µM (active)	
O=C(C1CCC(Cn2c(=O)c3sccc3n(Cc3ccccc3F)c2=O)CC1)N1CCCCC1 (configuration not stated)	inactive	
COc1ccc(OC)c(CNC(=O)Cn2nc(C)c3c(C)n(-c4ccc(C)cc4)nc3c2=O)c1	inactive	
COC(=O)c1cccc(C(=O)N2CCCC(Nc3ccc4c(c3)OCCO4)C2)c1 (configuration not stated)	inactive	
CCc1ccc(NC(=O)N2CCc3ccccc3C2)cc1	12 µM (active)	
COc1ccc(NS(=O)(=O)c2cccc(C(=O)NCCc3ccc(S(N)(=O)=O)cc3)c2)cc1	inactive	
C=CCn1c(SCc2ccc(C(=O)NCCO)cc2)nc2ccccc2c1=O	inactive	
COc1cccc(CNC(=O)C(=O)NCC(c2cccs2)S(=O)(=O)c2ccccc2)c1 (configuration not stated)	inactive	
CCC(=O)N1CCc2cc(S(=O)(=O)NC(CC(C)C)C(=O)NCCc3cccc(C)c3)ccc21 (configuration not stated)	inactive	
CC(=O)Nc1nc(C)c(-c2csc(Nc3ccc(S(N)(=O)=O)cc3)n2)s1	inactive	
CCOCCOC(=O)C1=C(C)NC(=O)NC1c1ccc2c(c1)OCO2 (configuration not stated)	inactive	
COc1ccc(CCNC2=C(Cl)C(=O)N(Cc3ccccc3)C2=O)cc1OC	inactive	
CCOC(=O)c1c(NC(=O)CSc2cn(CCNC(=O)c3cccc(C(F)(F)F)c3)c3ccccc23)sc2c1CCC2	inactive	
O=C(O)c1ccc(NC(=O)c2cn(-c3ccccc3)nc2-c2ccc(Cl)cc2)cc1	6.75 µM (active)	
Cc1nnc(NC(=O)CSc2nc3c([nH]c4ccccc43)c(=O)n2-c2cccc(Cl)c2)s1	inactive	
COc1ccc(C2CC(c3cccs3)=NN2c2nc(C)c(C(C)=O)s2)cc1OC (configuration not stated)	inactive	
C/C(=N\NC(=S)Nc1ccc(C)cc1)c1cc2ccccc2o1	12 µM (active)	
Cc1cc(Br)ccc1NC(=O)Cn1cnc2sc(C)c(S(=O)(=O)N3CCN(C)CC3)c2c1=O	inactive	
CCc1ccc(NC(=O)Cn2ncn3c(cc4ccccc43)c2=O)cc1	inactive	
CN(C(=O)CSc1nc2ccccc2n1Cc1ccccc1C#N)c1ccccc1	inactive	

Structure (SMILES)	Potency	activity change, negative = inhibition
O=C(C1CCCN(S(=O)(=O)c2cccc3nonc23)C1)N1CCN(c2ccccc2F)CC1 (configuration not stated)	inactive	
COC(=O)c1ccc(NCC(=O)N2CCCCCC2)cc1	inactive	
Cc1cccc(Nc2nc(-c3ccccc3)cs2)n1	3.79 µM (active)	
CCc1ccccc1NS(=O)(=O)c1ccc2nc(-c3ccccc3)[nH]c2c1	inactive	
CNC(=O)c1ccc(-c2nc(CN3CCc4ccccc43)c(C)o2)cc1	inactive	
CCCC(=O)N1CCN(c2nc3c(OC)ccc(C)c3s2)CC1	inactive	
Cc1ccc(Cn2c(CCCNC(=O)C3CCCCC3)nc3ccccc32)cc1	inactive	
CCOC(=O)c1[nH]c(C)c(C(=O)OCC(=O)N2c3ccccc3CC2C)c1C (configuration not stated)	inactive	
COc1ccccc1-c1cnn2c(N3CCOCC3)cc(C)nc12	6.01 µM (active)	
Cc1ccccc1-c1cc(C(=O)NCC2CC2)n(CC2CC(c3cccnc3)=NO2)n1 (configuration not stated)	inactive	
CCn1c(C)c(C)c2cc(C(=O)NCCc3cc(OC)ccc3OC)ccc21	inactive	
CC(=O)c1c(C)n(S(=O)(=O)c2ccc(Cl)cc2)c2ccc(NS(=O)(=O)c3ccc(Cl)cc3)cc12	inactive	
O=C(O/N=C(/c1ccccc1)c1ccncc1)c1ccccc1[N+](=O)[O-]	inactive	
COc1ccc(CCNC(=O)COC(=O)c2cc(=O)c3ccccc3o2)cc1	inactive	
O=C(NCCCN1CCOCC1)c1cc(-c2cccc(O)c2)on1	inactive	
CC(=O)c1ccc(NC(=O)COc2ccccc2-c2nc(-c3ccccc3)no2)cc1	inactive	
CCC1SC(CC)C(=O)N(CC(=O)NC2CCCCC2)C1=O (configuration not stated)	inactive	
COc1cc(C(=O)OCc2ccc([N+](=O)[O-])cc2)cc(OC)c1OC	inactive	
Cc1cccc(C)c1NC(=O)Nc1ccccc1-n1ccnc1	inactive	
Cc1csc2nc(COC(=O)c3ccc(NC(=O)COc4ccccc4F)cc3)cc(=O)n12	inactive	
COC(=O)[C@H](CC(C)C)NC(=O)N1CCCCC1C (some centres not stated)	inactive	
COc1ccc(CNC(=O)CN2C(=O)NC3(CCCc4sccc43)C2=O)cc1 (configuration not stated)	inactive	
COc1ccc2c(c1)c(N1CCCC1=O)c(C(=O)Nc1ccc(OC)c(Cl)c1)n2C	inactive	
O=C(CN1C(=O)NC2(CCOc3ccccc32)C1=O)NCc1ccc(F)cc1 (configuration not stated)	inactive	
